The values that follow come from ChEMBL document CHEMBL3433997, “St. Jude Leishmania screening dataset” (2016).

This experiment concerns the target Glucose transporter (Leishmania mexicana) (UniProt O61059). As to the kind of experiment: ST_JUDE_LEISH: Cytotoxicity at 2uM final concentration against transgenic Leishmania Mexicana promastigotes LmGT2 that are glucose transport deficient and complemented with the L. Mexicana glucose transporter 2. Activity is measured by DNA content using SYBR green in vitro. In kind it is functional.
Broadly, the inhibition is the drop in the measured response relative to a control, in per cent. With `COc1ccc(C2CC(c3ccccc3O)=NN2C(=O)c2ccco2)cc1OC` (stereo not given), the inhibition was -2.92%.

In the case of `O=C(NCCCCN1CCC(c2ccc3c(c2OCc2ccccn2)CCCC3)CC1)c1ccc(NC(=O)c2ccc(Cl)cc2)cc1`, the inhibition was determined as 2.55%.

In the case of `CC1(C)N=C(N)N=C(N)N1c1ccc(Cl)c(Cl)c1`, the inhibition amounted to 3.04%.

Regarding `Cc1noc(C)c1-c1cccc(C(=O)NC2CCN(CCNC(=O)C(c3ccccc3)c3ccccc3)CC2)c1`, the inhibition was determined as 1.64%.

In the case of `Cc1cccc(C)c1/N=C1\NC(=S)N(c2cccc(Cl)c2)C12CCC(C(C)(C)C)CC2` (stereo not given), the inhibition was 0.24%.

Consider `Cc1cc(N[C@@H](CC(C)C)C(=O)NC2CCCC2)nc(NCc2ccccc2C)n1`, for which the inhibition amounted to 1.62%.

Take `Cc1cc(N2CCN(C)CC2)nc2ccc(NC(=O)c3cccc(N(C)C)c3)cc12`: the inhibition came to 10.2%.

As for `CCOC(=O)CC[C@H](NC(=O)c1ccc(NS(=O)(=O)c2ccc(-c3cnc(N)[nH]c3=O)cc2)cc1)C(=O)OCC`, the inhibition was 4.7%.

For the compound `Cc1nc(O)c2c(ccc3ccc(CN(C)c4ccc(C(=O)N[C@@H](CCC(=O)O)C(=O)O)cc4)cc32)n1`, the inhibition was -1.57%.

As to `Cc1nc2nc(N)nc(N)c2c(C)c1Cc1ccc(C#N)cc1`, the inhibition was -0.44%.

As for `COc1ccc2c(=O)ccn(CCN3CCC(NCc4ccc5c(n4)NC(=O)CS5)CC3)c2c1`, the inhibition was determined as 3.24%.

Regarding `Nc1ccn([C@@H]2O[C@H](COC(c3ccccc3)(c3ccccc3)c3ccccc3)[C@@H](O)[C@@H]2O)c(=O)n1`, the inhibition was found to be 4.4%.

On to `O=C(NC1CCN(c2ccnc3cc(Cl)ccc23)C1)c1ccc(F)cc1` (stereo not given), for which the inhibition was found to be 4.18%.

Consider `CCN(CC)CCOc1ccc(NC(=O)c2oc3ccccc3c2C=Cc2ccccc2)cc1`, for which the inhibition worked out at 0.81%.

On to `O=C(Nc1cccc(CN2CCCN(Cc3cccc(O)c3)CC2)c1)c1ccc(-c2ccccc2)cc1`, for which the inhibition was -0.17%.

In the case of `COc1ccc2nc(N=C3NC4(c5ccccc5)NC(=Nc5nc6ccc(OC)cc6[nH]5)NC4(c4ccccc4)N3)[nH]c2c1` (stereo not given), the inhibition is -0.87%.

With `Cc1[nH]c(C)c(-c2ccc(CCc3cccc(C(F)(F)F)c3)nc2)c(=O)c1Cl`, the inhibition is 0.88%.

Consider `c1ccc(OCCCCN2CCCCC2)cc1`, for which the inhibition was -4.15%.

Regarding `CCO[C@H]1CN[C@H](C#Cc2cc3c(Nc4ccc(OCc5cccc(F)c5)c(Cl)c4)ncnc3s2)C1`, the inhibition is 3.03%.

As to `CCNc1cc(C(=O)N[C@@H](Cc2ccccc2)[C@H](O)CNC2CC3CCC2C3)cc(N2CCCCS2(=O)=O)c1` (stereo not given in full), the inhibition was -3.22%.

On to `COc1ccc2ncc(C#N)c(CCN3C[C@H](CNCc4ccccc4)[C@H](O)C3)c2n1`, for which the inhibition came to 2.91%.

Consider `CN1CCN(Cc2ccc(-c3ccc4c(Nc5ccc(Oc6ccccn6)cc5)ccnc4c3)o2)CC1`, for which the inhibition was -1.97%.

`CN(C)C(=O)c1cc(CNCc2ccccc2)ccc1-c1cccc(CNCc2ccc(-c3ccccc3)cc2)c1`: the inhibition is 3.02%.

Consider `COc1cc(OC)c(NC(=O)C2c3ccccc3C(=O)N(C)C2c2cccs2)cc1Cl` (stereo not given), for which the inhibition was found to be 5.98%.

Take `COc1ccc(CNC2CCN(C)CC2)cc1-c1ccc(S(=O)(=O)NC2CCC2)s1`: the inhibition was determined as 0.46%.

With `Cc1ccc(C2CCN(CCCCNC(=O)c3ccc(NC(=O)c4ccc(Cl)cc4)cc3)CC2)c(C)c1`, the inhibition is -0.85%.

As for `CC(C)c1cc(Oc2c(I)cc(CCCc3ncc[nH]3)cc2I)ccc1O`, the inhibition was 6.8%.

On to `CC(C)CCN1CCC(Oc2ccc(NC(=O)c3ccc(F)cc3)cc2Cl)CC1`, for which the inhibition amounted to 0.92%.

With `COc1ccc(CN2CCCN(Cc3cccc(NC(=O)c4ccc(-c5ccccc5)cc4)c3)CC2)cc1`, the inhibition was -4.3%.

Turning to `CN(C)CCOc1ccc(-c2cc(-c3ccncc3)c(-c3ccc(Cl)c(O)c3)[nH]2)cc1`, the inhibition was determined as 1.4%.

With `Cc1cc(N[C@@H](CC(C)C)C(=O)NC2CCCC2)nc(NCCc2ccc(F)cc2)n1`, the inhibition was found to be 0.03%.

As for `CCCCn1c(N)c(N(Cc2ccco2)C(=O)C=Cc2cc(OC)c3c(c2)OCCO3)c(O)nc1=O`, the inhibition was 3.32%.

For the compound `O=C(NC(c1ccccc1)c1ccc2cccnc2c1O)c1ccccc1` (stereo not given), the inhibition turned out to be 4.35%.

Turning to `NC(=O)c1sc(-n2cnc3ccccc32)cc1OCc1ccccc1[N+](=O)[O-]`, the inhibition worked out at 6.48%.

With `CCN(CC)CCCN(C(=O)Nc1ccc(C#N)cc1)c1nc(-c2ccc(F)cc2)cs1`, the inhibition is -0.41%.

As to `Cc1noc(C)c1-c1cccc(CNCc2cccc(-c3cccc(-c4nc5cccc(C)c5[nH]4)c3)c2)c1`, the inhibition is -0.78%.

As to `Cn1cncc1CCN(Cc1ccc(-c2ccc(C(F)(F)F)cc2)cc1)C(=O)Cn1c(SCc2cccc(F)c2F)cc(=O)c2ccccc21`, the inhibition was found to be 2.14%.

For the compound `Nc1ncc(-c2ccsc2)c2ccc(-c3cnc[nH]3)cc12`, the inhibition was -0.37%.

For the compound `Cc1cccc2nc(-c3cccc(-c4cccc(NC(=O)Cc5ccc[n+]([O-])c5)c4)c3)[nH]c12`, the inhibition came out at 0.81%.

Regarding `Cc1nc(C)c(-c2ccc(S(=O)(=O)c3ccc(Cl)cc3)cc2)c(O)c1Br`, the inhibition was 4.12%.
